Experimental data: the supplement of paper PMC6607015
Where a name gives a salt, the structure may show the parent alone.

Experiments:
Details in all cases: compound concentration in added solution (µM; 5 µl added to 20 µl cells): 10; 18 h
[1] = test system: A431; assay: LBPA endosome anti-LBPA integrated intensity (sum per cell), Z-score; higher = more LBPA staining
Outline: (§1)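 In duplicate 384-well imaging plates, 3,500 HeLa MZ or A431 cells in 20 µl per well were seeded onto 5 µl of 10 µM compound solution. The cells were incubated for 18 h, fixed in 4% PFA and stained with 6C4 anti-LBPA antibody, filipin, propidium iodide and CellTracker green before four 20× images were acquired per well. Values are AcuityXpress-normalised Z-scores of per-cell integrated LBPA or filipin intensity, obtained by MetaXpress segmentation over the whole cell or in LBPA endosomes.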

[2] = test system: HeLa MZ; assay: as above
Outline: as §1

[3] = test system: A431; assay: whole-cell filipin (free cholesterol) integrated intensity, Z-score; higher = more cholesterol staining
Outline: as §1

[4] = test system: HeLa MZ; assay: as above
Outline: as §1

[5] = test system: A431; assay: filipin (cholesterol) integrated intensity within LBPA endosomes, Z-score; higher = more cholesterol in LBPA endosomes
Outline: as §1

[6] = test system: HeLa MZ; assay: as above
Outline: as §1

SMILES	LBPA endosome anti-LBPA integrated intensity (z-score) [1]	LBPA endosome anti-LBPA integrated intensity (z-score) [2]	whole-cell filipin (z-score) [3]	whole-cell filipin (z-score) [4]	filipin (z-score) [5]	filipin (z-score) [6]
C[N+]1(CCCCC[N+]2(C)CCCC2)CCCC1 [Pentolinium bitartrate]	-0.453	-0.278	-0.653	-0.161	-0.437	-0.405
CC=CC(=O)N(CC)c1ccccc1C [Crotamiton]	-0.66	-1.3	-0.358	-0.316	-0.501	-0.424
CC(C)NCC(O)c1ccc(NS(C)(=O)=O)cc1 (stereo not drawn) [Sotalol hydrochloride]	-0.295	-0.419	0.181	0.261	-0.181	-0.219
Cc1c(N)c(=O)n(-c2ccccc2)n1C [Ampyrone]	-0.478	-0.409	-0.998	-1.26	-0.379	-0.625
COC(=O)[C@@H]1[C@H]2C[C@H]3c4[nH]c5ccccc5c4CCN3C[C@@H]2CC[C@@H]1O [Yohimbine hydrochloride]	-0.468	-0.264	-0.685	-0.575	-0.434	-0.333
Cc1[nH]c(=O)c(C#N)cc1-c1ccncc1 [Milrinone]	-0.393	0.29	-0.171	-0.0695	-0.351	-0.372
CC(=C(CCO)SSCC1CCCO1)N(C=O)Cc1cnc(C)nc1N (stereo in doubt) [Fursultiamine Hydrochloride]	-0.412	-0.276	-0.00261	0.173	-0.513	-0.472
C=CCOC(Cn1ccnc1)c1ccc(Cl)cc1Cl (stereo not drawn) [Enilconazole]	-0.206	-0.741	0.571	0.192	-0.128	-0.352
CCOC(=O)NNc1nncc2ccccc12 [Todralazine hydrochloride]	-0.642	-1.72	-0.897	-0.795	-0.572	-0.622
O=S(=O)(O)CCS [Mesna]	-0.366	0.0893	-0.163	0.141	-0.454	-0.55
CCOc1ccccc1OC(c1ccccc1)C1CNCCO1 (stereo not drawn) [Reboxetine mesylate]	-0.315	0.133	-0.477	-0.595	-0.205	-0.384
NS(=O)(=O)c1cc2c(cc1Cl)N=CNS2(=O)=O [Chlorothiazide]	-0.508	-0.375	-0.521	-0.988	-0.472	-0.537
Cc1cc(C)nc(NS(=O)(=O)c2ccc(N)cc2)n1 [Sulfamethazine sodium salt]	-0.34	0.511	0.128	-0.158	-0.422	-0.588
Cc1cn[nH]c1 [Fomepizole]	-0.605	-0.603	-0.686	-0.874	-0.557	-0.633
C[C@]12CCC(=O)C=C1CC[C@@H]1[C@@H]2[C@@H](O)C[C@@]2(C)[C@H]1CC[C@]2(O)C(=O)CO [Hydrocortisone base]	-0.41	-0.249	-0.675	-0.6	-0.327	-0.44
CCC(=O)O[C@]1(C(=O)CCl)[C@@H](C)C[C@H]2[C@@H]3CCC4=CC(=O)C=C[C@]4(C)[C@@]3(F)[C@@H](O)C[C@@]21C [Clobetasol propionate]	-0.343	-0.845	0.00699	-0.332	-0.266	-0.465
CC[C@@H](CO)NCCN[C@@H](CC)CO [Ethambutol dihydrochloride]	-0.297	-0.0372	-0.506	-0.399	-0.429	-0.483
CCC(C)n1ncn(-c2ccc(N3CCN(c4ccc(OCC5COC(Cn6cncn6)(c6ccc(Cl)cc6Cl)O5)cc4)CC3)cc2)c1=O (stereo not drawn) [Itraconazole]	1.31	0.474	2.3	2.36	2.02	1.87
C1N2CN3CN1CN(C2)C3 [Methenamine]	-0.374	0.113	-0.146	0.773	-0.379	-0.0431
O=C1CN(/N=C/c2ccc(-c3ccc([N+](=O)[O-])cc3)o2)C(=O)N1 [Dantrolene sodium salt]	-0.554	-0.147	-1.1	-0.944	-0.655	-0.686
O=C1Cc2cc(CCN3CCN(c4nsc5ccccc45)CC3)c(Cl)cc2N1 [Ziprasidone  Hydrochloride]	1.04	1.09	0.285	0.974	0.571	1.31
Clc1ccc(C(Cn2ccnc2)OCc2c(Cl)cccc2Cl)c(Cl)c1 (stereo not drawn) [Isoconazole]	-0.0559	1.26	-0.00171	-0.264	0.0343	0.0567
Nc1nnc(-c2cccc(Cl)c2Cl)c(N)n1 [Lamotrigine]	-0.222	1.64	0.954	3.15	-0.396	-0.375
CC(=O)CC(c1ccc([N+](=O)[O-])cc1)c1c(O)c2ccccc2oc1=O (stereo not drawn) [Acenocoumarol]	-0.507	-0.33	-0.704	-0.387	-0.49	-0.482

SMILES	LBPA endosome anti-LBPA integrated intensity (z-score) [1]	LBPA endosome anti-LBPA integrated intensity (z-score) [2]	whole-cell filipin (z-score) [3]	whole-cell filipin (z-score) [4]	filipin (z-score) [5]	filipin (z-score) [6]
C#C[C@]1(O)CC[C@H]2[C@@H]3[C@H](C)CC4=C(CCC(=O)C4)[C@H]3CC[C@@]21C [Tibolone]	-0.522	-0.57	-0.775	-0.295	-0.476	-0.561
CN1C(=O)OC(C)(C)C1=O [Trimethadione]	-0.446	-0.0741	-0.388	-0.0387	-0.476	-0.496
CC(C(=O)O)c1ccc(C(=O)c2cccs2)cc1 (stereo not drawn) [Suprofen]	-0.328	0.404	0.0494	0.84	-0.289	-0.21
CN[C@@H]1[C@@H](O)[C@@H](O[C@@H]2[C@@H](O)[C@H](O[C@H]3OC(CN)=CC[C@H]3N)[C@@H](N)C[C@H]2N)OC[C@]1(C)O [Sisomicin sulfate]	-0.541	-0.481	-0.622	-0.546	-0.517	-0.45
Fc1ccc(C(c2ccc(F)cc2)N2CCN(C/C=C/c3ccccc3)CC2)cc1 [Flunarizine dihydrochloride]	0.53	-0.311	0.301	-0.958	0.627	0.163
CC(=O)N1CCN(c2ccc(OCC3COC(Cn4ccnc4)(c4ccc(Cl)cc4Cl)O3)cc2)CC1 (stereo not drawn) [Ketoconazole]	1.81	1.94	3.72	3.7	3.52	4.06
OC(CCN1CCCCC1)(c1ccccc1)c1ccccc1 [Pridinol methanesulfonate salt]	-0.0313	0.215	-0.378	-0.508	-0.23	-0.0603
CC(C)NC[C@H](O)COc1cccc2ccccc12 [(S)-propranolol hydrochloride]	-0.105	1.72	0.666	-0.426	-0.189	0.093
COc1ccccc1OCC(O)COC(N)=O (stereo not drawn) [Methocarbamol]	-0.567	-0.641	-0.741	-0.777	-0.492	-0.501
NC(=O)c1cc[n+](CC2=C(C(=O)[O-])N3C(=O)[C@@H](NC(=O)[C@@H](c4ccccc4)S(=O)(=O)O)[C@H]3SC2)cc1 [Cefsulodin sodium salt]	-0.471	-0.634	-0.331	-0.0382	-0.357	-0.398
Nc1ccc(C(=O)O)c(O)c1 [4-aminosalicylic acid]	-0.488	-0.439	-0.159	-0.434	-0.444	-0.569
CN(Cc1ccc(C(C)(C)C)cc1)Cc1cccc2ccccc12 [Butenafine Hydrochloride]	-0.698	-1.43	-0.644	-0.481	-0.512	-0.793
O=C(OCCOCCO)c1ccccc1Nc1cccc(C(F)(F)F)c1 [Etofenamate]	-0.474	-0.295	-0.883	-1.24	-0.564	-0.692
O=C(COc1ccc(Cl)cc1)N1CCN(Cc2ccc3c(c2)OCO3)CC1 [Fipexide hydrochloride]	-0.365	0.298	-0.792	-0.7	-0.47	-0.495
CN1CCN(C(c2ccccc2)c2ccc(Cl)cc2)CC1 (stereo not drawn) [Chlorcyclizine hydrochloride]	1.56	0.74	1.78	-0.254	1.24	0.687
C[C@H](CCC(=O)O)[C@H]1CC[C@H]2[C@@H]3[C@H](O)C[C@@H]4C[C@H](O)CC[C@]4(C)[C@H]3CC[C@]12C [Chenodiol]	-0.496	-1.46	-0.897	-0.999	-0.575	-0.773
CN(C)CCCN1c2ccccc2Sc2ccc(Cl)cc21 [Chlorpromazine hydrochloride]	3.29	1.39	0.659	0.0307	2.35	1.67
C[C@]12CC[C@@H]3c4ccc(O)cc4CC[C@H]3[C@@H]1CCC2=O [Estrone]	-0.124	0.505	-0.166	-0.0664	-0.236	-0.151
C[C@]12CC[C@@H]3c4ccc(O)cc4CC[C@H]3[C@@H]1C[C@@H](O)[C@@H]2O [Estriol]	-0.219	0.135	-0.24	-0.552	-0.367	-0.397
CO[C@H]1/C=C/O[C@@]2(C)Oc3c(C)c(O)c4c(O)c(c(/C=N/N5CCN(C6CCCC6)CC5)c(O)c4c3C2=O)NC(=O)/C(C)=C\C=C\[C@H](C)[C@H](O)[C@@H](C)[C@@H](O)[C@@H](C)[C@H](OC(C)=O)[C@@H]1C [Rifapentine]	-0.344	-0.538	-0.546	-0.401	-0.461	-0.486
Clc1ccccc1CN1CCc2sccc2C1 [Ticlopidine hydrochloride]	-0.571	-1.16	-0.834	-0.662	-0.515	-0.675
O=c1[nH]cnc2c1ncn2[C@H]1CC[C@@H](CO)O1 [Didanosine]	-0.649	-1.14	-1.2	-0.832	-0.585	-0.693
N[C@@H](C(=O)N[C@@H]1C(=O)N2C(C(=O)O)=C(Cl)CC[C@H]12)c1ccccc1 [Loracarbef]	-0.535	-0.139	-0.847	-0.304	-0.553	-0.73
CCOc1ccc2ccccc2c1C(=O)N[C@@H]1C(=O)N2[C@@H]1SC(C)(C)[C@@H]2C(=O)O [Nafcillin sodium salt monohydrate]	-0.558	-0.117	-0.348	-0.195	-0.443	-0.476
